Experimental data reported in PubChem BioAssay (NCATS).
Results filed as inconclusive are left out. Values without a mark were called inactive. Calls of active or inactive are those of the source. Calls come from the whole dose curve; as a rule, active = well fitted cell-killing curve with a large enough effect; inconclusive = small, poorly fitted or top-dose-only effect, or effect the other way; inactive = no such curve, though single readings can be large or run the other way. Numbered stars: 1 amine (or outer) side, 2 acyl side, 3 side chain; on linkers, the order of the positions; unused ones are H or OH. Bridge positions count the residues as written; N and C are the ends. Square brackets hold non-standard residues; d marks the D form. Peptide text beside a SMILES is read from it. I, II: the chains in the order shown. Actinocin(9to1) = Cc1c2oc3c(C)ccc(C(=O)[*:1])c3nc-2c(C(=O)[*:2])c(N)c1=O; NMeV = CN[C@H](C(=O)O)C(C)C; Sar = CNCC(=O)O

Test: qHTS of pediatric cancer cell lines to identify multiple opportunities for drug repurposing: Confirmatory screen for NB-EBc1 cells (AID 1347115);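 note: cells exposed to compound for 48 h before the viability read; nearly all actives have a fitted effect of over 45% in size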
Conditions: NB-EBc1 neuroblastoma cells, viability (cytotoxicity); series mostly up to 45.9 µM; activity change, negative = cytotoxic: at the top concentration
Description: Drug repurposing or repositioning has been offered as a strategy for drug development in oncology programs. This approach has special potential for childhood cancers and other rare or orphan diseases, where the expected return on new drug development has been a disincentive to pharmaceuticals.
In this project we exploit the poly-pharmacology of drugs to discover new indications via phenotypic screening of a panel of 19 well-characterized cell lines derived from solid tumors seen in children and adolescents. The goal is to identify approved drugs with previously unrecognized anticancer properties that has the potential to reveal new mechanisms and biological processes involved in carcinogenesis or drug resistance. We employed a titration-based paradigm (quantitative high-throughput screening or qHTS), where all compounds were tested at multiple concentrations for their effect on cell viability. Concentration-response curves (CRCs) were derived directly from the primary screen, and both potency and efficacy values were used to identify compounds with robust bioactivity profiles. We screened the NIH Chemical Genomics Center (NCGC) Pharmaceutical Collection (NPC) and Mechanism Interrogation Plate (MIPE) small molecule collections of approved and investigational compounds against these cell lines; and measured metabolically active cells after 48 hours of compound treatment as a proxy for cell viability.
Assay Submitter: Nathalia J. Martinez, National Center for Advancing Translational Sciences, National Institutes of Health, Rockville, MD, USA; email: natalia.martinez@nih.gov
[1] Shen, M et al. Quantitative high-throughput phenotypic screening of pediatric cancer cell lines identifies multiple opportunities for drug repurposing. Oncotarget 2017 Dec 19;9(4):4758-4772. PMID 29435139.
The cells were obtained from University of North Carolina (UNC), Pediatric Preclinical Testing Program (PPT), and Coriell Institute (CI).
qHTS cell viability assay:
Cells were assayed in growth media at a density of 500-1,000 cells/well. Five microliters of cells were dispensed into 1,536-well, white, solid-bottom, TC-treated plates (Greiner Bio One) using a multidrop dispenser and incubated at 37 degrees C, 5% CO2, under a humidified atmosphere for 5 hours. Twenty-three nanoliters of compounds and controls (neutral control DMSO or positive control bortezomib at final concentration of 2.3 µM) were subsequently transferred by Kalypsys pintool. For primary screens, the MIPE collection was tested at 11-point dilutions (final concentrations range from 0.78 nM to 46 µM) and the NPC collection at 8-point dilutions (final concentrations range from 0.59 nM to 46 µM). Compounds tested in follow-up screens were assayed at 11-point dilutions. Cells were incubated for 48 hours, followed by addition of 3 µL of CellTiter-Glo (Promega). After a 15 min incubation at room temperature, samples were analyzed for luminescence intensity using a ViewLux High-throughput CCD imager equipped with clear filters.
% is set by controls: 0 for no effect and ±100 for the full control effect; potency is the fitted concentration of half-maximal effect.

SMILES | activity change, negative = cytotoxic [%] | Potency
NC(=O)CC[C@@H]1NC(=O)[C@H](Cc2ccccc2)NC(=O)[C@H](Cc2ccc(O)cc2)NC(=O)CCSSC[C@@H](C(=O)N2CCC[C@H]2C(=O)N[C@@H](CCCN=C(N)N)C(=O)NCC(N)=O)NC(=O)[C@H](CC(N)=O)NC1=O | -7.4 | 
COCc1c(C(C)C)nc(C(C)C)c(/C=C/[C@@H](O)C[C@@H](O)CC(=O)O)c1-c1ccc(F)cc1 |  | 4.14 µM (active)
C[C@H]1C[C@H]2[C@@H]3CCC4=CC(=O)C=C[C@]4(C)[C@@]3(Cl)[C@@H](O)C[C@]2(C)[C@@]1(O)C(=O)CO | -15.7 | 
C[C@]12C=CC(=O)C=C1CC[C@@H]1[C@@H]2[C@@H](O)C[C@@]2(C)[C@H]1CC[C@]2(O)C(=O)CO | 4.27 | 
COc1cc(C=C2CCC/C(=C\c3ccc(O)c(OC)c3)C2=O)ccc1O |  | 23.3 µM (active)
C[C@]12CCC(=O)C=C1CC[C@H]1[C@@H]3CC[C@](O)(C(=O)CO)[C@@]3(C)C[C@H](O)[C@@]12F | -1.25 | 
CC(=O)OCC(=O)[C@@]1(O)[C@H](C)C[C@H]2[C@@H]3CCC4=CC(=O)C=C[C@]4(C)[C@@]3(F)[C@@H](O)C[C@@]21C | -10.1 | 
CN(C)/N=N/c1nc[nH]c1C(N)=O |  | 18.5 µM (active)
OC[C@H]1O[C@@H](n2cnc3c(=S)nc[nH]c32)[C@H](O)[C@@H]1O |  | 3.69 µM (active)
CC1(C)O[C@@H]2C[C@H]3[C@@H]4CCC5=CC(=O)CC[C@]5(C)[C@@]4(F)[C@@H](O)C[C@]3(C)[C@]2(C(=O)CCl)O1 | 5.01 | 
CC(=O)OCC(=O)[C@@]1(OC(C)=O)[C@@H](C)C[C@H]2[C@@H]3C[C@H](F)C4=CC(=O)C=C[C@]4(C)[C@@]3(F)[C@@H](O)C[C@@]21C | -20 | 
CC(=O)O[C@]1(C(C)=O)CC[C@H]2[C@@H]3C[C@H](C)C4=CC(=O)CC[C@]4(C)[C@H]3CC[C@@]21C | -8.7 | 
C=C1C[C@H]2[C@@H]3C=C(C)C4=CC(=O)CC[C@]4(C)[C@H]3CC[C@]2(C)[C@@]1(OC(C)=O)C(C)=O | -7.44 | 
C[C@]12C=CC(=O)C=C1[C@@H](F)C[C@@H]1[C@@H]2[C@@H](O)C[C@@]2(C)[C@H]1CC[C@]2(O)C(=O)CO | 8.48 | 
CCCCC(CC)CN=C(N)NC(N)=NCCCCCCN=C(N)NC(N)=NCC(CC)CCCC (stereo not given) |  | 9.27 µM (active)
CC(=O)Oc1ccc(C(c2ccc(OC(C)=O)cc2)c2ccccn2)cc1 | -1.56 | 
Oc1ccc(O)cc1 |  | 14.7 µM (active)
Cc1c2oc3c(C)ccc(C(=O)N[C@@H]4C(=O)N[C@H](C(C)C)C(=O)N5CCC[C@H]5C(=O)N(C)CC(=O)N(C)[C@@H](C(C)C)C(=O)O[C@@H]4C)c3nc-2c(C(=O)N[C@@H]2C(=O)N[C@H](C(C)C)C(=O)N3CCC[C@H]3C(=O)N(C)CC(=O)N(C)[C@@H](C(C)C)C(=O)O[C@@H]2C)c(N)c1=O (I: T[dV]P[Sar][NMeV] / II: T[dV]P[Sar][NMeV]; ester I:1-I:C, II:1-II:C; linker I:N-II:N via Actinocin(9to1)) | -27.5 | 
COc1cccc2c1C(=O)c1c(O)c3c(c(O)c1C2=O)C[C@@](O)(C(=O)CO)C[C@@H]3O[C@H]1C[C@H](N)[C@H](O)[C@H](C)O1 |  | 3.29 µM (active)
CC1(C)O[C@@H]2C[C@H]3[C@@H]4C[C@H](F)C5=CC(=O)CC[C@]5(C)[C@H]4[C@@H](O)C[C@]3(C)[C@]2(C(=O)CO)O1 | 0.972 | 
CC(=O)OCC(=O)[C@@]1(O)CC[C@H]2[C@@H]3CCC4=CC(=O)C=C[C@]4(C)[C@H]3[C@@H](O)C[C@@]21C | 17.4 | 
O=C(CCCN1CCC(O)(c2ccc(Br)cc2)CC1)c1ccc(F)cc1 | -12 | 
NC(CO)(CO)CO | 17.3 | 
CCC(C(=O)OCCN(CC)CC)c1ccccc1 (stereo not given) | -3.98 | 
CC(C)(C(=O)c1cccnc1)c1cccnc1 | 7.05 | 
C[C@@H]1C[C@H]2[C@@H]3CCC4=CC(=O)C=C[C@]4(C)[C@@]3(F)[C@@H](O)C[C@]2(C)[C@H]1C(=O)CO | 2.03 | 
CCCCC(=O)O[C@]1(C(=O)CO)CC[C@H]2[C@@H]3CCC4=CC(=O)CC[C@]4(C)[C@H]3[C@@H](O)C[C@@]21C | -5.91 | 
CC(=O)OCC(=O)[C@@]12OC(C)(C)O[C@@H]1C[C@H]1[C@@H]3C[C@H](F)C4=CC(=O)C=C[C@]4(C)[C@@]3(F)[C@@H](O)C[C@@]12C | 11.2 | 
CCCC(=O)O[C@]1(C(=O)CO)CC[C@H]2[C@@H]3CCC4=CC(=O)CC[C@]4(C)[C@H]3[C@@H](O)C[C@@]21C | -4.16 | 
C[C@@H]1CN(CCCn2c3ccccc3c3ccccc32)C[C@H](C)N1 |  | 14.7 µM (active)
